Reference: PubChem BioAssay AID1942 (Johns Hopkins Ion Channel Center, 2009)
The campaign covered roughly 2,400 compounds. About 580 (24%) were called active. The list is a sample of the results. A number with no mark means an inactive call.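 Rule for the calls: active = activity change at or above the mean plus 3 SD of buffer wells without dofetilide, per plate; inactive = the rest.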

molecular target: Potassium voltage-gated channel subfamily KQT member 2 (Rattus norvegicus) (UniProt O88943); assay: KCNQ2 potentiation in CHO cells – cell-based, FluxOR thallium flux, counter-screen for hERG block protector project, confirmation (AID 1942); conditions: FluxOR thallium flux fluorescence, at 10 µM, stronger effect = higher value;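 note: normalized value minus buffer-control mean plus three SD of buffer wells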
Sequence (O88943 whole entry, looked up): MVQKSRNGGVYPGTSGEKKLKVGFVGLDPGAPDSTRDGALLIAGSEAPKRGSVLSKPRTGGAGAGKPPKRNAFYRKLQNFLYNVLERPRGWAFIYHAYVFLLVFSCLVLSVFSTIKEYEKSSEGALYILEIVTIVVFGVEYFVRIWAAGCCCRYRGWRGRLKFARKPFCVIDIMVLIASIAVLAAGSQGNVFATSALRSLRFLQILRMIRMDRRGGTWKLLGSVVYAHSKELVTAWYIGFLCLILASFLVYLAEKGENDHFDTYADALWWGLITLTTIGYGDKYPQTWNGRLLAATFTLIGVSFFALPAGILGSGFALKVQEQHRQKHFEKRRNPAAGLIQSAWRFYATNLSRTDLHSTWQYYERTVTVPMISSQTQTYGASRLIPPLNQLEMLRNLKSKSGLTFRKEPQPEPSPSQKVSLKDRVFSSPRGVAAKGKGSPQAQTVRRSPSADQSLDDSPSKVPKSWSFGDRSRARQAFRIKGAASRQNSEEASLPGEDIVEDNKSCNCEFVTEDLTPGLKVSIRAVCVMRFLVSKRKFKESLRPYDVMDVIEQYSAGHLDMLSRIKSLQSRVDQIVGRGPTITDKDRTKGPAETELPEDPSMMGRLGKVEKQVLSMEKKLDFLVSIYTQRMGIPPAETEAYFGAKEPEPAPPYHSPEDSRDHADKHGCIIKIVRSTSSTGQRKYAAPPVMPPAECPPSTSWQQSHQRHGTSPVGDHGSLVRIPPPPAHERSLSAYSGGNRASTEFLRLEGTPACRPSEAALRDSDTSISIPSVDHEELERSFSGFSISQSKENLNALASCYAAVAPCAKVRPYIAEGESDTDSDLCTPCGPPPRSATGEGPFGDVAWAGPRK

Row | Compound | activity change, less the hit threshold
1 | CCN(CC(=O)Nc1c(F)cccc1F)C(=O)c1ccc(Cl)c(S(=O)(=O)N2CCCCC2)c1 | -23.2%
2 | O=C(NC(=S)Nc1nc(-c2ccccc2)cs1)c1ccco1 | -0.7%
3 | O=C(NC1CCCC1)C(c1ccncc1)N(C(=O)Cn1nnc(-c2ccccc2F)n1)c1cccc(F)c1 (stereo not drawn) | -18%
4 | CN1CCN(S(=O)(=O)c2cccc(S(=O)(=O)c3ccc(Cl)cc3)c2)CC1 | -17.8%
5 | Cc1ccc(S(=O)(=O)N2CCOCC2)cc1NC(=O)CSc1nc2ccccc2c(=O)n1Cc1ccccc1 | -8.2%
6 | O=c1c(-c2ccccc2)[n+]([O-])c2ccccc2n1O | -16.2%
7 | Cc1ccc(-n2nc3ccc(N)cc3n2)c(C)c1 | -29.1%
8 | CCCOc1ccc(C(=O)NNC(=S)NC(=O)c2ccccc2)cc1 | -24.3%
9 | O=C(Nc1nnc(SCC(=O)N2CCCCC2)s1)C1CCCCC1 | -14.2%
10 | O=C1c2ccccc2C(=O)N1c1cccnc1 | -14.6%
11 | CC1CCN(S(=O)(=O)c2ccc3nc(N4CCN(c5ccccc5)CC4)ccc3c2)CC1 | -25.2%
12 | Cc1ccc(/C=N/NC(=O)c2cc(C)oc2C)o1 | -17.8%
13 | CC1CCN(C(=O)CSc2nnc(CNC(=O)c3ccco3)o2)CC1 | -12.8%
14 | COCCN1C(=O)C(=O)/C(=C(/O)c2ccc(S(=O)(=O)N3CCOCC3)cc2)C1c1ccc(OC)c(OC)c1 (stereo not drawn) | -17.7%
15 | Cc1noc(C)c1COc1cccc(C(=O)NCc2cccc(Cl)c2)c1 | -21.4%
16 | CN(Cc1ccccc1)C1CCN(Cc2ccccc2[N+](=O)[O-])CC1 | -15.5%
17 | CON/C=N/C(=S)Nc1ncc(C(F)(F)F)cc1Cl | 29.7% (active)
18 | COc1cc(OC)cc(C(=O)NNC(=O)C(=O)Nc2cc(OC)c(Cl)cc2OC)c1 | 49.6% (active)
19 | CC(C)NC(=O)Nc1n[nH]c(Nc2ccc(Cl)cc2)n1 | 13.2% (active)
20 | CCCn1c(=S)[nH]c2ccc(C(F)(F)F)cc21 | -3.6%
21 | CCO/C=C1\N=C(c2ccc(F)cc2)OC1=O | -13.2%
22 | Cc1ccc2c(c1)N(CCC(=O)NCc1cccnc1)C(=O)CO2 | -10.8%
23 | C=CCn1c(=S)[nH]c2sc3c(c2c1=O)CCC3 | 34.8% (active)
24 | C=C(C)C1CC=C(C)/C(=N/NC(=O)CCC(=O)Nc2ccccc2Cl)C1 (stereo not drawn) | -11.1%
25 | Cc1ccc2c(Cl)cc(Cl)c(OCC(=O)NC3CCS(=O)(=O)C3)c2n1 (stereo not drawn) | -23.4%

Row | Compound | activity change, less the hit threshold
26 | Cc1ccccc1NC(=S)NC(=O)c1cc(-c2ccccc2)nc2ccccc12 | 2% (active)
27 | CCC(=O)Nc1ccc(C(=O)NNC(=O)c2cc([N+](=O)[O-])cc([N+](=O)[O-])c2)cc1 | -17.8%
28 | Cc1cc(C)cc(-n2nnc(C(=O)NCc3ccc4c(c3)OCO4)c2N)c1 | -15.8%
29 | Cc1cccc(NC(=S)NC(=O)c2ccc(Br)o2)c1C | 12.7% (active)
30 | Cc1ccc2c(c1)c1nnc(SCC(=O)Nc3ccc(N(C)C)cc3)nc1n2CC(=O)O | -16.6%
31 | Cc1cc(Cl)ccc1OC(C)C(=O)NCCc1ccc2c(c1)OCCO2 (stereo not drawn) | -30.8%
32 | CC(C)CN1C(=O)/C(=C/c2ccco2)NC1=S | -20.7%
33 | O=C(CCN1C(=O)/C(=C/c2cccs2)SC1=S)Nc1cccc(C(=O)O)c1 | -22.7%
34 | S=C(Nc1ccc(Cl)cc1)c1nc2ccccc2s1 | 7.4% (active)
35 | COC(=O)c1sc(NC(=S)NC(=O)c2ccc(C)cc2)nc1C | -13.3%
36 | Cc1ccc(-c2nc3c(Cl)cc(Cl)cc3c(=O)n2O)cc1 | 142% (active)
37 | Cc1cccc(NC(=O)CCNC(=O)c2ccco2)c1C | -12.3%
38 | O=c1c2cccnc2[nH]c(=S)n1CCC1=CCCCC1 | 48.1% (active)
39 | CCCCn1c(N)c(C(=S)NC(=O)CC(C)(C)C)c(=O)n(C)c1=O | 9.2% (active)
40 | COc1ccc(CCNC(=O)Cn2c(=O)n(-c3ccc(F)cc3)c(=O)c3sccc32)cc1OC | -19.4%
41 | Cc1ccc(C(=O)NC(=S)Nc2ccccc2C(F)(F)F)cc1 | -24.5%
42 | CC(C)CSC1=NSC2=NC(=O)/C(=C\c3ccccc3)C(=N)N12 | 1.1% (active)
43 | CCOC(=O)c1[nH]c(=O)[nH]c1COC(=O)c1cc2ccccc2o1 | -20.5%
44 | CCC1(c2ccc(Cl)cc2)NC(=S)N(c2ccc(C)cc2)N1 (stereo not drawn) | 83.8% (active)
45 | CCC(C)NC(=O)c1c(-c2cc(Cl)c(OC)c(Cl)c2)noc1C (stereo not drawn) | -12.6%
46 | CCOC(=O)C(=CNc1ccc(OC)cc1[N+](=O)[O-])C(=O)OCC | -13.9%
47 | Cc1ccc(C(=O)Nc2nc3ccccc3c(=O)s2)cc1 | -1.3%
48 | O=C(c1ccccc1)c1nccn1-c1ccc(Cl)nn1 | -7.9%
49 | O=c1c2cc(Br)ccc2nc(-c2ccc([N+](=O)[O-])cc2)n1O | 43.1% (active)
50 | O=C(/C=C/c1ccccc1)CC(=O)c1ccccc1O | -15.2%

Row | Compound | activity change, less the hit threshold
51 | C[n+]1ccccc1/C=C/c1c(F)cccc1F | -10.9%
52 | CCCCCCc1c(O)nc(SCC(=O)O)[nH]c1=O | -23.9%
53 | Nc1nc2n(n1)C1(CCCCC1)C1=C(CCCC1)N2 | -18.5%
54 | CCOc1ccccc1NC(=O)C(=O)CC(=O)c1ccc(OC)cc1 | -5.2%
55 | C/C(=N/NC(=O)c1sc(NS(=O)(=O)c2ccccc2)nc1C)c1sc(N)nc1C | -11.4%
56 | CCOC(=O)c1[nH]cnc1C(=O)Nc1ccc([N+](=O)[O-])cc1 | -11.7%
57 | CC1(C)Cc2c(sc3[nH]c(=S)n(Cc4ccccc4)c(=O)c23)CO1 | 11.3% (active)
58 | CC(Oc1ccc(Br)cc1)c1nc2c3ccccc3nc(=S)n2[nH]1 (stereo not drawn) | 14.3% (active)
59 | CCCOc1ccc(C(=O)NNC(=S)NC(=O)c2cccs2)cc1 | -34.1%
60 | Nc1nnc(SCC(=O)OCc2ccc(F)cc2)s1 | -16.7%
61 | COC(=O)c1ccc(-n2c(C)nc(=O)c(-c3ccccc3)c2C)cc1 | -13.8%
62 | CC1(C)CC2CC(C)(CN2C(=S)NC(=O)c2ccccc2Cl)C1 (stereo not drawn) | 23.3% (active)
63 | COc1ccccc1NC(=O)C(=O)NNC(=O)COc1ccc2ccccc2c1 | 93.1% (active)
64 | O=C(COC(=O)c1cc(NS(=O)(=O)c2cccs2)ccc1O)Nc1cc(Cl)ccc1Cl | -5.6%
65 | Cc1c(C)n(CCN(C)C)c2ccc(C(=O)OCCN(C)C)cc12 | -12.7%
66 | CN(C(=S)NC(=O)c1ccc(Cl)cc1)C1CCCCC1 | 4.8% (active)
67 | CCOc1ccc(/C=C2/SC(=O)NC2=S)cc1 | 83.5% (active)
68 | CCOC(=O)c1c(C)[nH]c(C)c1S(=O)(=O)N1CCCCC1 | -11%
69 | COc1cccc(C(=O)NNC(=O)C(=O)Nc2ccc(C)cc2)c1 | 78.3% (active)
70 | CCOc1ccc(-c2c(=O)n(O)c3ccccc3[n+]2[O-])cc1 | 52% (active)
71 | CCn1c(=O)c(-[n+]2ccccc2)c(O)c2ccccc21 | -27.1%
72 | Cc1cc(NC(=O)CCCn2cnc([N+](=O)[O-])n2)no1 | -14.3%
73 | CCC1(c2ccc(Cl)cc2)NC(=S)N(c2ccccc2)N1 (stereo not drawn) | 84.8% (active)
74 | CCCn1c(SCC(=O)N2CCN(C(C)=O)CC2)nc2sc3c(c2c1=O)CCC3 | 29.6% (active)
75 | Cn1nnnc1Sc1ncnc2scc(-c3ccc(F)cc3)c12 | -21.3%

Row | Compound | activity change, less the hit threshold
76 | CCC(NS(=O)(=O)c1ccc(OC)cc1)C(=O)O (stereo not drawn) | -16.1%
77 | CC1=Nc2ccc(C)cc2/C1=C/c1c(N)n2c(S(=O)(=O)C(C)C)nsc2nc1=O | -27%
78 | Cc1ccc(NC(=O)c2cc(NC(=O)/C=C\C(=O)O)ccc2N2CCCCC2)cc1 | 3.1% (active)
79 | CC(=O)N(C1=C(N)C(=O)c2ccccc2C1=O)C(C)C | -9.1%
80 | Nn1c(SCC(=O)Nc2ccc(F)cc2)nnc1C1CCCCC1 | -23.5%
81 | Cc1ccc(-c2c(=O)n(O)c3ccccc3[n+]2[O-])cc1 | 59.1% (active)
82 | CC(C)[C@H](NC(=O)c1ccco1)C(=O)OCC(=O)Nc1cccc(F)c1 | -22%
83 | Cc1onc(-c2ccccc2Cl)c1C(=O)NC(=S)Nc1ccc(C(C)C)cc1 | -9%
84 | CC(=O)N1CCCc2cc(S(=O)(=O)NCc3ccc(C)cc3)ccc21 | -9.9%
85 | Nc1nonc1C(=O)N1CCCC1 | -21%
86 | CCOc1ccc(Nc2ccc([N+](=O)[O-])c3nonc23)cc1 | -4.2%
87 | O=c1c(C(c2ccc(O)cc2)c2c(O)nc3n(c2=O)CCS3)c(O)nc2n1CCS2 | -11.7%
88 | CC(/C=C1\N=C(SCc2ccccc2Cl)SC1=O)=C\c1ccccc1 | -10.1%
89 | CC12CN3CC(C)(CN(C1)C3c1ccc3c(c1)OCO3)C2=O (stereo not drawn) | -15.9%
90 | CCSc1nc2c(c(=O)[nH]1)C(c1ccc(C)cc1)C1=C(CCCC1=O)N2 (stereo not drawn) | -8.9%
91 | Cc1ccc(CN2CCN(/N=C/c3ccc(O)c(O)c3)CC2)cc1 | -3.7%
92 | COc1ccc(CCNS(=O)(=O)c2csc(C(N)=O)c2)cc1OC | -18.8%
93 | O=C1CC(c2ccco2)CC2=C1C1c3ccccc3C(=O)N1c1ccccc1N2 (stereo not drawn) | -4.8%
94 | O=C(NNc1nc2c(F)cccc2s1)c1cc(=O)c2ccccc2o1 | -19.2%
95 | CCCOc1ccc(C2NC(=S)NC(c3ccccc3)=C2C(=O)Nc2ccc(C)cc2)cc1OC (stereo not drawn) | -6.2%
96 | COc1ccccc1NC(=O)Cc1nnc(SCC(=O)Nc2nccs2)n1C | -13.3%
97 | O=c1c2cc(Cl)ccc2nc(-c2ccc([N+](=O)[O-])cc2)n1O | 31.4% (active)
98 | O=C(O)c1c2c(nc3ccccc13)/C(=C/c1cccc([N+](=O)[O-])c1)CCC2 | -21%
